This is an account of results in the supplement of paper PMC4723716.

The subject of one assay is Plasmodium falciparum NF54 gametocytes. The assay is described as follows: viability index relative to DMSO control (fraction); higher = less gametocyte killing. The conditions noted are these: gametocyte stage: Stage I viability index; 12.5 µM; incubation time: 72 h. Put shortly: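 P. falciparum NF54 gametocytes of each stage (I–V), in serum-containing medium (0.50% gametocytemia, 1.25% hematocrit, 40 µl), were incubated with compound at 12.5 µM in 384-well plates for 72 hr at 37°C under low oxygen. Wells received 5 µl of 5 µM MitoTracker Red CMXRos for 20 min. Then 5 µl was moved into 40 µl of 500 nM dye in serum-free medium and imaged after 30 min (three fields). The viability index was the gametocyte particle count divided by the plate mean of DMSO wells.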
`O=C(CCc1ccco1)NC1CCN(CC2(c3ccc(Cl)cc3)CCC2)CC1`: the viability index came out at 0.103.

`CN(N=O)C1=C(NC2CCCCC2)C(=O)c2ccccc2C1=O` registered a viability index of 0.00787.

In turn, `COc1cc(CNCCc2ccc(Cl)cc2)cc(OC)c1O` yielded a viability index of 0.049.

As for `Oc1ccc(Br)cc1CN1CCN(Cc2cccc(F)c2)CC1`, the viability index was 0.0385.

`COc1ccc(CN2CCN(Cc3ccccc3)CC2)c(O)c1` gave a viability index of 0.0656.

`Oc1ccc(C(=C(Cl)Cl)c2ccc(O)cc2)cc1` gave a viability index of 0.596.

`CCCCCCc1cc(O)c2c3c(c(=O)oc2c1)CCC(C)C3` (stereo not given): the viability index came to 0.291.

Turning to `Oc1ccc(Br)cc1CN1CCN(Cc2ccc(Cl)cc2)CC1`, the viability index came out at 0.0201.

`CCOc1cc(CNC(C)C(O)c2ccccc2)cc(Cl)c1OCC` (stereo not given) yielded a viability index of 0.137.

For the compound `CCOc1c(Cl)cc(CNC(C)C(O)c2ccccc2)cc1OC` (stereo not given), the viability index turned out to be 0.0917.

Turning to `C=CC12CCN(CC1)C(C(O)c1ccnc3ccc(OC)cc13)C2` (stereo not given), the viability index is 1.08.

`CCCc1cc(O)c2c3c(c(=O)oc2c1)CN(C)CC3` registered a viability index of 0.134.

Still in this assay, the particulars now being: gametocyte stage: Stage II viability index; 12.5 µM; incubation time: 72 h.
In turn, `O=C(CCc1ccco1)NC1CCN(CC2(c3ccc(Cl)cc3)CCC2)CC1` yielded a viability index of 0.412.

Compound `CN(N=O)C1=C(NC2CCCCC2)C(=O)c2ccccc2C1=O` displayed a viability index of 0.0183.

Take `COc1cc(CNCCc2ccc(Cl)cc2)cc(OC)c1O`: the viability index was 0.44.

The compound `Oc1ccc(Br)cc1CN1CCN(Cc2cccc(F)c2)CC1` displayed a viability index of 0.0899.

Compound `COc1ccc(CN2CCN(Cc3ccccc3)CC2)c(O)c1` showed a viability index of 0.0974.

Regarding `Oc1ccc(C(=C(Cl)Cl)c2ccc(O)cc2)cc1`, the viability index stood at 0.301.

The compound `CCCCCCc1cc(O)c2c3c(c(=O)oc2c1)CCC(C)C3` (stereo not given) showed a viability index of 0.329.

On to `Oc1ccc(Br)cc1CN1CCN(Cc2ccc(Cl)cc2)CC1`, for which the viability index came out at 0.0916.

`CCOc1cc(CNC(C)C(O)c2ccccc2)cc(Cl)c1OCC` (stereo not given) gave a viability index of 0.337.

In turn, `CCOc1c(Cl)cc(CNC(C)C(O)c2ccccc2)cc1OC` (stereo not given) returned a viability index of 0.317.

On to `C=CC12CCN(CC1)C(C(O)c1ccnc3ccc(OC)cc13)C2` (stereo not given), for which the viability index worked out at 1.08.

With `CCCc1cc(O)c2c3c(c(=O)oc2c1)CN(C)CC3`, the viability index stood at 0.296.

Staying with this assay, now noted: gametocyte stage: Stage III viability index; 12.5 µM; incubation time: 72 h.
Turning to `O=C(CCc1ccco1)NC1CCN(CC2(c3ccc(Cl)cc3)CCC2)CC1`, the viability index was 0.854.

Compound `CN(N=O)C1=C(NC2CCCCC2)C(=O)c2ccccc2C1=O` yielded a viability index of 0.309.

`COc1cc(CNCCc2ccc(Cl)cc2)cc(OC)c1O` had a viability index of 0.801.

`Oc1ccc(Br)cc1CN1CCN(Cc2cccc(F)c2)CC1`: the viability index was determined as 0.0787.

`COc1ccc(CN2CCN(Cc3ccccc3)CC2)c(O)c1` had a viability index of 0.362.

Consider `Oc1ccc(C(=C(Cl)Cl)c2ccc(O)cc2)cc1`, for which the viability index was determined as 0.741.

With `CCCCCCc1cc(O)c2c3c(c(=O)oc2c1)CCC(C)C3` (stereo not given), the viability index is 0.578.

With `Oc1ccc(Br)cc1CN1CCN(Cc2ccc(Cl)cc2)CC1`, the viability index amounted to 0.422.

With `CCOc1cc(CNC(C)C(O)c2ccccc2)cc(Cl)c1OCC` (stereo not given), the viability index turned out to be 0.634.

As for `CCOc1c(Cl)cc(CNC(C)C(O)c2ccccc2)cc1OC` (stereo not given), the viability index is 0.584.

Consider `C=CC12CCN(CC1)C(C(O)c1ccnc3ccc(OC)cc13)C2` (stereo not given), for which the viability index came to 1.13.

In turn, `CCCc1cc(O)c2c3c(c(=O)oc2c1)CN(C)CC3` registered a viability index of 0.649.

Staying with this assay, now noted: gametocyte stage: Stage IV viability index; 12.5 µM; incubation time: 72 h.
In the case of `O=C(CCc1ccco1)NC1CCN(CC2(c3ccc(Cl)cc3)CCC2)CC1`, the viability index is 0.903.

In the case of `CN(N=O)C1=C(NC2CCCCC2)C(=O)c2ccccc2C1=O`, the viability index worked out at 0.456.

`COc1cc(CNCCc2ccc(Cl)cc2)cc(OC)c1O` returned a viability index of 1.01.

`Oc1ccc(Br)cc1CN1CCN(Cc2cccc(F)c2)CC1`: the viability index was determined as 0.196.

Compound `COc1ccc(CN2CCN(Cc3ccccc3)CC2)c(O)c1` came in with a viability index of 0.57.

Compound `Oc1ccc(C(=C(Cl)Cl)c2ccc(O)cc2)cc1` showed a viability index of 0.756.

As for `CCCCCCc1cc(O)c2c3c(c(=O)oc2c1)CCC(C)C3` (stereo not given), the viability index worked out at 0.608.

Regarding `Oc1ccc(Br)cc1CN1CCN(Cc2ccc(Cl)cc2)CC1`, the viability index amounted to 0.595.

Consider `CCOc1cc(CNC(C)C(O)c2ccccc2)cc(Cl)c1OCC` (stereo not given), for which the viability index is 0.729.

For `CCOc1c(Cl)cc(CNC(C)C(O)c2ccccc2)cc1OC` (stereo not given), the viability index is 0.754.

The compound `C=CC12CCN(CC1)C(C(O)c1ccnc3ccc(OC)cc13)C2` (stereo not given) came in with a viability index of 0.976.

With `CCCc1cc(O)c2c3c(c(=O)oc2c1)CN(C)CC3`, the viability index amounted to 0.827.

The same assay, now with this note: gametocyte stage: Stage V viability index; 12.5 µM; incubation time: 72 h.
Turning to `O=C(CCc1ccco1)NC1CCN(CC2(c3ccc(Cl)cc3)CCC2)CC1`, the viability index is 1.05.

In the case of `CN(N=O)C1=C(NC2CCCCC2)C(=O)c2ccccc2C1=O`, the viability index stood at 0.234.

Consider `COc1cc(CNCCc2ccc(Cl)cc2)cc(OC)c1O`, for which the viability index came out at 0.896.

As to `Oc1ccc(Br)cc1CN1CCN(Cc2cccc(F)c2)CC1`, the viability index came to 0.273.

Compound `COc1ccc(CN2CCN(Cc3ccccc3)CC2)c(O)c1` yielded a viability index of 0.494.

For `Oc1ccc(C(=C(Cl)Cl)c2ccc(O)cc2)cc1`, the viability index worked out at 0.584.

In turn, `CCCCCCc1cc(O)c2c3c(c(=O)oc2c1)CCC(C)C3` (stereo not given) came in with a viability index of 0.74.

Compound `Oc1ccc(Br)cc1CN1CCN(Cc2ccc(Cl)cc2)CC1` yielded a viability index of 0.455.

On to `CCOc1cc(CNC(C)C(O)c2ccccc2)cc(Cl)c1OCC` (stereo not given), for which the viability index worked out at 0.791.

The compound `CCOc1c(Cl)cc(CNC(C)C(O)c2ccccc2)cc1OC` (stereo not given) had a viability index of 1.14.

In turn, `C=CC12CCN(CC1)C(C(O)c1ccnc3ccc(OC)cc13)C2` (stereo not given) displayed a viability index of 1.1.

Consider `CCCc1cc(O)c2c3c(c(=O)oc2c1)CN(C)CC3`, for which the viability index turned out to be 0.637.
